Source: PubChem BioAssay (National Center for Advancing Translational Sciences (NCATS))
CCT chaperon mod: modulators of cytosolic chaperonin (CCT/TRiC) activity. purified chaperonin ATPase assay, HTRF ADP detection, 30 min. activity change, % (concentration not given with the values), hits read low. 360,000 compounds, 0.3% hits. AID 651819; in the data active = activity change below about -30%
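We incubate TRiC, 40 or 20 nM final, with library compounds at 76 uM and 10 uM ATP for 30 min at 37 °C. ADP formed is detected with Transcreener HTRF reagents after 30 min at room temperature.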
MmCpn inh: M. maripaludis TRiC chaperonin inhibition; Potency, µM (top dose mostly 76.9 µM), inactives show at the top dose activity, negative = inhibition, hits mostly inhibitors; purified Mm-Cpn ATPase, ADP Transcreener TR-FRET; AID 504842; 330,000 compounds, 0.031% hits; note: potency is the fitted concentration of half-maximal effect; nearly all actives have a fitted effect of over 80% in size
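ATPase read-out: TR-FRET ADP immunoassay (anti-ADP Eu cryptate vs ADP-d2), ex 320 nm, em 590/665 nm; signal drops as ADP forms. Enzyme 25 nM, ATP 10 uM, 30 min at 37°C after 10 min compound preincubation.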
VDR inhibitor: blocks the human vitamin D receptor; 400,000 compounds, 0.93% hits; VDR-SRC2-3 peptide fluorescence polarization, 2 h; Potency, µM, for the others: max response, negative = inhibition, usual class: inhibitors; AID 504847; P11473; note: potency is the fitted concentration of half-maximal effect
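Reagent solutions, kept cold and dark, are dispensed first; compounds are then pinned in at 23 nl, plates briefly spun, and incubated 2 h at ambient temperature. Inhibition of VDR–SRC2-3 peptide binding is read by fluorescence polarization.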
PLK1 PBD inh: PLK1 (human) polo-box domain binding inhibition; P53350; Plk1 PBD binding of FITC phosphopeptide, fluorescence polarization; 360,000 compounds, 2.8% hits; Potency, µM, for the others: max response, negative = inhibition, usual class: inhibitors; note: potency is the fitted concentration of half-maximal effect; series mostly up to about 57 µM; nearly all actives have a fitted effect of over 65% in size
Target sequence (P53350 whole entry, looked up, the tested form may be a part): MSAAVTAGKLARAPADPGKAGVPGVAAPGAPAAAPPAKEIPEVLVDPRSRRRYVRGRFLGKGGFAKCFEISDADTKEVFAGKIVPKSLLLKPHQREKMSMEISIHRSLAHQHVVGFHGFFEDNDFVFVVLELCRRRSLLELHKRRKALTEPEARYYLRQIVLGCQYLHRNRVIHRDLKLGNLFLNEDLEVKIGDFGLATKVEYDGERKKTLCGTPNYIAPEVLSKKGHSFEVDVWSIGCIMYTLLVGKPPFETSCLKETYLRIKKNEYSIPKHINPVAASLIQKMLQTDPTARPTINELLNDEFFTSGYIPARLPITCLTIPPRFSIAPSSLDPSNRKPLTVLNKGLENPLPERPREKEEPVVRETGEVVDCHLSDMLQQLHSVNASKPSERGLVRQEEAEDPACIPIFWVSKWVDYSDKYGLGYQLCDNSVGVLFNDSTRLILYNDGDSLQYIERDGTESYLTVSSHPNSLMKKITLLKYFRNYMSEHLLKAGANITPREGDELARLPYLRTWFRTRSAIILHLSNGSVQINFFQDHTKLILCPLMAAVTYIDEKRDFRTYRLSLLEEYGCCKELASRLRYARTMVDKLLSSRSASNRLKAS
Sfp inh: blocks B. subtilis Sfp PPTase activity; Q9F4F7; Biochemical Sfp PPTase activity, qHTS; Potency, µM, for inactives: largest response in the series, negative = inhibition, actives largely listed as inhibitors; 310,000 compounds, 3.5% hits;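 note: the enzyme is Sfp with the accession as filed and its product quenches rhodamine fluorescence; potency is the fitted concentration of half-maximal effect; 0% = enzyme reaction without inhibitor and -100% = no enzyme wells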
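With Hepes-Na pH 7.6 buffer containing 10 mM MgCl2, Sfp (15 nM) modified BHQ-2-YbbR (12.5 uM) using rhodamine-CoA (5 uM). Two reads 30 minutes apart at 525/598 nm yielded each well's rate.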
G9a block: G9a (human) methyltransferase inhibition; Potency, µM (top dose mostly 102 µM), inactives show at the highest dose activity, negative = inhibition, hits mostly inhibitors; G9a H3K9 monomethylation, AlphaScreen, 2 h; 350,000 compounds, 8.8% hits; AID 504332; note: potency is the fitted concentration of half-maximal effect; nearly all actives have a fitted effect of over 75% in size
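Signal arises when biotinylated H3K9 peptide, once monomethylated, bridges streptavidin donor and antibody-captured acceptor beads. Enzyme at 20 nM was preincubated 15 min with test compounds; peptide 500 nM and SAM 20 uM then reacted for 2 h.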
Active calls of the source: *; [ ] = remark or other dose. Compounds with a hit are over-represented: about 10% of the library has one in this group of screens. Unless noted, calls come from the whole dose curve; as a rule, active = well fitted curve in the direction sought with a large enough effect; inconclusive = small, poorly fitted or top-dose-only effect, or another doubt; inactive = no such curve, though single readings can be large; an effect the other way counts as inactive or inconclusive. Unless noted, % is set by controls: 0 for no effect and ±100 for the full control effect.

`Cc1ccc(-c2cnc(SCC(=O)N3CCCc4ccccc43)n2C)cc1` gave CCT chaperon mod -3.3, MmCpn inh -0.9%, VDR inhibitor -0.7%, PLK1 PBD inh 0.8%, Sfp inh -8.2% and G9a block 11.2µM*.
CC(C)(C)c1cc(Cl)ccc1OCCn1ccnc1 was read as CCT chaperon mod -2.1, MmCpn inh 1.7%, VDR inhibitor 14.3%, PLK1 PBD inh -17.8% and Sfp inh -28.5%.
CCSc1nc(N)c2c3c(sc2n1)CN(C)CC3 was read as MmCpn inh 1.8%, Sfp inh -0.2% and G9a block 44.7µM*.
`CNC(=O)C(N)CSC(C)C1=C(C)c2cc3[n-]c(cc4nc(cc5[n-]c(cc1n2)c(C)c5CCC(=O)O)C(CCC(=O)O)=C4C)c(C)c3C(C)SCC(N)C(=O)NC.[Fe+2]` (stereo unspecified) gave VDR inhibitor 1.1%, Sfp inh -1.8% and G9a block -35.6%[12.7 µM].
For CCN(Cc1cc(=O)[nH]c2ccccc12)C(=O)C(C)C the results were CCT chaperon mod -2.1, MmCpn inh -1.3%, VDR inhibitor 2.2%, PLK1 PBD inh -5.9%, Sfp inh 6.3% and G9a block 6.0%.
`Cn1cc(P(=S)(N2CCOCC2)N2CCOCC2)cc1P(=O)(N1CCOCC1)N1CCOCC1` gave CCT chaperon mod -1.2, MmCpn inh 0.1%, VDR inhibitor inconclusive, PLK1 PBD inh 13.4µM*, Sfp inh 50.1µM* and G9a block 10µM*.
Screening O=C1N/C(=N/Nc2ccccc2)S/C1=C\c1ccccc1 returned CCT chaperon mod -9.8, MmCpn inh -7.0%, VDR inhibitor 44.7µM*, PLK1 PBD inh 21.2µM*, Sfp inh 25.1µM* and G9a block 7.94µM*.
Screening O=C(O)CSCC(=O)Nc1ccc(S(=O)(=O)N2CCCCC2)cc1 returned CCT chaperon mod 1.5, MmCpn inh 2.4%, VDR inhibitor -1.1%, PLK1 PBD inh -3.5%, Sfp inh 2.6% and G9a block 10.1%[2.33 µM].
Screening CCOC(=O)c1ccc2c(c1)N(Cc1cccc([N+](=O)[O-])c1)C(=O)c1ccccc1S2 returned VDR inhibitor 7.6% and G9a block -33.1%[59 µM].
For CCCCCn1c(SCCN2CCOCC2)nc2c1c(=O)[nH]c(=O)n2C the results were CCT chaperon mod -0.7, MmCpn inh 0.2%, VDR inhibitor -6.2%, PLK1 PBD inh 29.9µM*, Sfp inh 50.1µM* and G9a block 25.1µM*.
COC(=O)c1c(NC(=O)c2nc(SCc3ccc(C)cc3)ncc2Cl)sc2c1CCCC2 was read as VDR inhibitor 2.1% and G9a block -30.1%[59 µM].
`CC(C)[C@H](NC(=O)OC(C)(C)C)[C@@H](O)CC(=O)OC(C)(C)C` gave Sfp inh 29.5%.
Screening CC(C)(C)NC(=O)C(c1cc2ccccc2o1)n1c(=O)c(-c2ccco2)nc2ccccc21 (stereo unspecified) returned PLK1 PBD inh -28.4%.
COC(=O)c1cc(NC(=O)Nc2ccc3snnc3c2)cc(C(=O)OC)c1 was read as VDR inhibitor 12.0% and G9a block inconclusive.
`CCOc1ccccc1-n1c(CN2CCN(C(=O)c3ccco3)CC2)nc2ccccc2c1=O` gave CCT chaperon mod 0.6, MmCpn inh 0.0%, VDR inhibitor -16.3%, PLK1 PBD inh -5.6%, Sfp inh inconclusive and G9a block 14.1µM*.
For COc1ccc(C)cc1S(=O)(=O)NCC(c1cccnc1)N1CCc2ccccc2C1 (stereo unspecified) the results were CCT chaperon mod 0.6, MmCpn inh -1.0%, VDR inhibitor -6.6%, PLK1 PBD inh -20.7%, Sfp inh -14.8% and G9a block inconclusive.
CCCCCCOc1ccc(C(=N)N(CCCC)CCCC)c2ccccc12 was read as VDR inhibitor inconclusive, Sfp inh 17.8µM* and G9a block inconclusive.
